PubChem BioAssay (EPA / NIEHS)
Calls of active or inactive are those of the source. The calls were made as follows: active = hit-call score of the fitted dose curve at least 0.9, where 1 is the maximum; inactive = score below 0.9.

Assays:
[1] = read-out: Interleukin-1 alpha (IL1a), IL1A (gene 3552); test: BSK_KF3CT_IL1a: BioMAP Diversity Plus: KF3CT Assay for Interleukin-1 alpha (IL1a) Biomarker Activity (AID 2283070); settings: primary human keratinocytes with fibroblasts; actives raise or lower the signal
Method in brief: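 Human keratinocyte plus foreskin fibroblast primary co-culture, sampled 24 h after chemical dosing. IL-1a measured by ELISA; responses fitted bidirectionally against DMSO baseline (negative control), so gain or loss of signal both count.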

[2] = read-out: TIMP metallopeptidase inhibitor 2 (TIMP2), TIMP2 (gene 7077); test: BSK_KF3CT_TIMP2: BioMAP Diversity Plus: KF3CT Assay for TIMP metallopeptidase inhibitor 2 (TIMP2) Biomarker Activity (AID 2283071); settings: primary human keratinocytes with fibroblasts; actives raise or lower the signal
Method in brief: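 Human primary keratinocyte/foreskin fibroblast co-culture dosed with chemical and sampled at 24 h. TIMP-2 levels quantified by ELISA; bidirectional fitting against DMSO negative control as baseline.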

[3] = read-out: Transforming growth factor beta 1 (TGFb1), TGFB1 (gene 7040); test: BSK_KF3CT_TGFb1: BioMAP Diversity Plus: KF3CT Assay for Transforming growth factor beta 1 (TGFb1) Biomarker Activity (AID 2283072); settings: primary human keratinocytes with fibroblasts; actives raise or lower the signal
Method in brief: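 Human keratinocyte plus foreskin fibroblast primary co-culture, dosed with chemical for 24 h. TGF-b1 quantified by ELISA. Activity fitted bidirectionally against DMSO negative control as baseline.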

[4] = read-out: C-C motif chemokine 2 (Homo sapiens) (UniProt P13500); test: BSK_KF3CT_MCP1: BioMAP Diversity Plus: KF3CT Assay for Monocyte Chemoattractant Protein 1 (MCP1/CCL2) Biomarker Activity (AID 2283073); settings: primary human keratinocytes with fibroblasts; actives raise or lower the signal
Method in brief: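 ELISA read-out of MCP-1, 24 h post-dose, in primary human skin keratinocytes co-cultured with fibroblasts. Parallel SRB staining monitors cytotoxicity; changes fitted both directions relative to DMSO.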

[5] = read-out: Matrix Metallopeptidase 9 (MMP9), MMP9 (gene 4318); test: BSK_KF3CT_MMP9: BioMAP Diversity Plus: KF3CT Assay for Matrix Metallopeptidase 9 (MMP9) Biomarker Activity (AID 2283074); settings: primary human keratinocytes with fibroblasts; actives raise or lower the signal;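 as to AC50: MMP9 protein level quantified by ELISA in the co-culture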
Method in brief: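 Keratinocyte plus foreskin fibroblast human primary skin co-culture was dosed with chemical and MMP-9 was quantified by ELISA 24 h later. Bidirectional curve fitting used DMSO as negative control and activity baseline.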

[6] = read-out: urokinase plasminogen activator (uPA), PLAU (gene 5328); test: BSK_KF3CT_uPA: BioMAP Diversity Plus: KF3CT Assay for urokinase plasminogen activator (uPA) Biomarker Activity (AID 2283075); settings: primary human keratinocytes with fibroblasts; actives raise or lower the signal
Method in brief: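 Human keratinocyte plus foreskin fibroblast primary co-culture exposed to chemical for 24 h. uPA levels were quantified by ELISA, and activity was fitted bidirectionally against a DMSO negative-control baseline.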

CD40, CD40 (gene 958) = test: BSK_LPS_CD40: BioMAP Diversity Plus: LPS Assay for CD40 Biomarker Activity (AID 2283076); settings: primary human HUVEC with PBMC; actives raise or lower the signal
Method in brief: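 In the LPS system of human endothelial cells with peripheral blood mononuclear cells, CD40 levels were read by ELISA 24 h post-treatment. Signal changes in either direction were fitted against the DMSO baseline, with parallel SRB protein staining.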

[7] = read-out: E-selectin (Homo sapiens) (UniProt P16581); test: BSK_LPS_Eselectin: BioMAP Diversity Plus: LPS Assay for Eselectin Biomarker Activity (AID 2283077); settings: primary human HUVEC with PBMC; actives raise or lower the signal
Method in brief: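 E-selectin ELISA on LPS-stimulated endothelial cell/PBMC co-cultures, read 24 h post-treatment; gains and losses fitted against DMSO. Parallel SRB staining (0.1% SRB after 10% TCA fixation, 560 nm) flags overt cytotoxicity.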

[8] = read-out: Interleukin-8 (IL8), CXCL8 (gene 3576); test: BSK_LPS_IL8: BioMAP Diversity Plus: LPS Assay for Interleukin-8 (IL8) Biomarker Activity (AID 2283078); settings: primary human HUVEC with PBMC; actives raise or lower the signal
Method in brief: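 ELISA read-out of IL-8 after 24 h chemical treatment of LPS-activated endothelial/PBMC human primary co-cultures. Changes either up or down relative to DMSO; overt cytotoxicity checked by sulforhodamine B staining in parallel wells.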

[9] = BSK_LPS_SRB: Viability Assessment in the BioMAP Diversity Plus: LPS Assay (AID 2283079); settings: primary human HUVEC with PBMC;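 also: total protein by sulforhodamine B absorbance as a cytotoxicity measure; measured one day after compound addition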
Method in brief: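 SRB viability endpoint: cells fixed with 10% TCA, stained with 0.1% SRB, read at 560 nm, 24 h post-dose. HUVEC/PBMC co-culture; signal change in either direction scored relative to DMSO.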

Measured: AC50

E-selectin (Homo sapiens), sequence (P16581 whole entry, looked up): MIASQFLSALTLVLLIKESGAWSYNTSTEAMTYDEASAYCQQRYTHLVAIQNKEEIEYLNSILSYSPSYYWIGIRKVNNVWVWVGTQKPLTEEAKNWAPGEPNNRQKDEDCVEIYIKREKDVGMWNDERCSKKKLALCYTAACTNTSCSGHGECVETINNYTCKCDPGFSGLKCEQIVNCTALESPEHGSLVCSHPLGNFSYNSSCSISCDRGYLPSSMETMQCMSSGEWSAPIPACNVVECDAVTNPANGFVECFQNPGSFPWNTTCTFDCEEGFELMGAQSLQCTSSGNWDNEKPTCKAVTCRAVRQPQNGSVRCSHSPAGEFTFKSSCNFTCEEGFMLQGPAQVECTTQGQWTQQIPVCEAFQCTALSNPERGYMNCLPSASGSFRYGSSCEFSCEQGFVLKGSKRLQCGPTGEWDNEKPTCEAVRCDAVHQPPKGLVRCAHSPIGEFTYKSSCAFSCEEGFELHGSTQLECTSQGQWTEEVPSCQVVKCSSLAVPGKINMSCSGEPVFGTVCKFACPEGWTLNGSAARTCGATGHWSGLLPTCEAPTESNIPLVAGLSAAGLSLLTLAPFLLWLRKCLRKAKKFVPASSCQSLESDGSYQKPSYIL

C1CC2OC2CC1C1CO1 (configuration not stated)
inactive: [1] | [2] | [3] | [4] | [5] | [6] | CD40, CD40 (gene 958) | [7] | [8] | [9]

Clc1ccc(Cl)cc1
inactive: [1] | [2] | [3] | [4] | [5] | [6] | CD40, CD40 (gene 958) | [7] | [8] | [9]

CN(C)c1nc(=O)n(C2CCCCC2)c(=O)n1C
inactive: [1] | [2] | [3] | [4] | [5] | [6] | CD40, CD40 (gene 958) | [7] | [8] | [9]

CCCCCCCCCC[N+](C)(C)CCCCCCCCCC
active: [1] 6.82 µM | [2] 4.71 µM | [3] 3.03 µM | [4] 4.69 µM | [5] 4.56 µM | [6] 5.24 µM | CD40, CD40 (gene 958) 4.27 µM | [7] 4.41 µM | [8] 5.86 µM | [9] 5.32 µM

CCC(C)c1cc([N+](=O)[O-])cc([N+](=O)[O-])c1O (configuration not stated)
active: [4] 11.6 µM | [5] 12.6 µM | [7] 27 µM | [8] 27.5 µM | [9] 20 µM
inactive: [1] | [2] | [3] | [6]

Cc1cc(-c2ccc(N)c(C)c2)ccc1N
inactive: [1] | [2] | [3] | [4] | [5] | [6] | [7] | [8] | [9]

CCCCCCCCCc1ccc(O)cc1
active: [1] 15.6 µM | [2] 14.6 µM | [3] 13.5 µM | [5] 13.2 µM | [6] 17.2 µM | CD40, CD40 (gene 958) 22.6 µM | [7] 29.9 µM | [8] 27.6 µM | [9] 23.1 µM

CC#Cc1cc(C)nc(Nc2ccccc2)n1
inactive: [1] | [2] | [3] | [4] | [5] | [6] | CD40, CD40 (gene 958) | [7] | [8] | [9]

O=C(O)C(F)(F)C(F)(F)C(F)(F)C(F)(F)C(F)(F)F
inactive: [1] | [2] | [3] | [4] | [5] | [6] | CD40, CD40 (gene 958) | [7] | [8] | [9]

CCC(=O)O[C@H]1CC[C@H]2[C@@H]3CCC4=CC(=O)CC[C@]4(C)[C@H]3CC[C@]12C
active: [1] 32.7 µM | [2] 30.7 µM | [5] 32.4 µM | [6] 32.5 µM | CD40, CD40 (gene 958) 28 µM | [7] 29.4 µM | [8] 26.5 µM
inactive: [4]

CC1=C2C[C@H]3[C@@H](CC=C4C[C@@H](O)CC[C@@]43C)[C@@H]2CC[C@]12O[C@@H]1C[C@H](C)CN[C@H]1[C@H]2C
inactive: [1] | [2] | [3] | [4] | [5] | [6] | CD40, CD40 (gene 958) | [7] | [8] | [9]

Cc1ccccc1O
inactive: [1] | [2] | [3] | [4] | [5] | [6] | CD40, CD40 (gene 958) | [7] | [8] | [9]

Clc1ccc(C(c2ccccc2Cl)C(Cl)(Cl)Cl)cc1 (configuration not stated)
active: [1] 18.4 µM | [2] 19 µM | [3] 19.1 µM | [4] 10.7 µM | [5] 8.05 µM | [6] 21.6 µM | CD40, CD40 (gene 958) 19.4 µM | [8] 21.9 µM | [9] 19.2 µM

ClC1=C(Cl)[C@]2(Cl)[C@@H]3[C@@H]4C[C@@H]([C@H]5O[C@@H]45)[C@@H]3[C@@]1(Cl)C2(Cl)Cl
inactive: [1] | [2] | [3] | [4] | [5] | [6] | CD40, CD40 (gene 958) | [7] | [8] | [9]

CCOP(=S)(OCC)SCSC(C)(C)C
inactive: [1] | [2] | [3] | [4] | [5] | [6] | [7] | [8] | [9]
active: CD40, CD40 (gene 958) 36.2 µM

c1ccc(-c2ccccc2)cc1
inactive: [1] | [2] | [3] | [5] | [6] | CD40, CD40 (gene 958) | [7] | [8] | [9]

Cc1cccc([N+](=O)[O-])c1
inactive: [1] | [2] | [3] | [5] | [6] | CD40, CD40 (gene 958) | [7] | [8] | [9]
